HCV inh – inhibitors of hepatitis C virus infection. 3.4% of 340,000 active. Potency, µM (top dose mostly 41.8 µM), without a hit: at the top dose activity change, negative = inhibition, most hits filed as inhibitors. Huh7.5.1 HCVcc-Cre infection, luciferase reporter, 44 h. AID 651820; active = well fitted inhibition curve with a large enough effect; inconclusive = small, poorly fitted or top-dose-only effect, or another doubt; inactive = no such curve, though single readings can be large or run the other way; also: potency is read from the fitted curve at half-maximal effect; % is scaled to controls: 0 for no effect and ±100 for the full control effect
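Infectious HCV cell culture screen: compound-treated cells (1,000/well, pre-plated 4 h) are infected with HCVcc-Cre at roughly 0.5 moi and grown 44 h. Infection is quantified by luciferase signal after 15 min substrate incubation at room temperature.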
FMDV antiviral – foot and mouth disease virus antiviral activity | 1.2% of 410,000 active | Potency, µM (highest dose often 57.9 µM), inactives show at the top dose activity change, negative = inhibition, usual class: inhibitors | FMDV antiviral cell-based qHTS | AID 1159524; calls by dose curve; tested in HEK293T cells; also: read-out not given here; potency is read from the fitted curve at half-maximal effect; % is scaled to controls: 0 for no effect and ±100 for the full control effect; nearly all actives have a fitted effect of over 45% in size
HCMV inh – human cytomegalovirus inhibition | HFF cells, HCMV-luciferase reporter, 72 h; stronger effect = lower value | activity change, negative = inhibition, % at 57.5 µM | 4.5% of 410,000 active | AID 1259415; in the data active = activity change below about -60%; inconclusive = no clear call, values can overlap the other calls; inactive = above about -39%; also: % is scaled to controls: 0 for no effect and ±100 for the full control effect
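Compounds were evaluated in HFFs infected with an HCMV luciferase reporter virus (MOI 1 PFU/cell). Luciferase in lysates collected 72 h post infection served as the replication measure.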
MARV entry inh – Marburg virus entry inhibition; Marburg virus pseudotyped entry inhibition, cell reporter; Potency, µM (series often up to 37.8 µM), inactives show at the highest dose activity change, negative = inhibition, hits mostly inhibitors; 1.8% of 300,000 active; AID 540276; calls by dose curve; tested in HEK293 cells; also: potency is read from the fitted curve at half-maximal effect; % is scaled to controls: 0 for no effect and ±100 for the full control effect
Lassa entry inh – inhibitors of Lassa virus binding or cell entry. 1.2% of 300,000 active. Potency, µM (top dose mostly 37.9 µM), for inactives: at the top dose activity change, negative = inhibition, hits mostly inhibitors. Lassa virus pseudotype entry inhibition, cell reporter; calls by dose curve; tested in HEK293 cells; also: potency is read from the fitted curve at half-maximal effect; % is scaled to controls: 0 for no effect and ±100 for the full control effect; nearly all actives have a fitted effect of over 50% in size
SARS PLpro yeast – SARS-CoV PLP inhibition in yeast; S. cerevisiae expressing SARS-CoV PLpro, growth rescue; Potency, µM (titrated, usually from 32.9 µM), inactives show top-dose activity, positive = growth rescue, most hits filed as activators; 0.19% of 330,000 active; AID 485353; calls by dose curve; also: potency is read from the fitted curve at half-maximal effect; 0% is about no effect; nearly all actives have a fitted effect of over 55% in size
* = called active by the depositor; ? = inconclusive; . = no result shown; ! = repeats disagree; [ ] = remark or other dose. A selection: hits, their analogues and other compounds. The true share with any hit is near 8%.

SMILES	HCV inh	FMDV antiviral	HCMV inh	MARV entry inh	Lassa entry inh	SARS PLpro yeast
CCc1ccc(CCC(=O)Nc2ncc(Cc3ccccc3Cl)s2)o1	?	-21%	-61*	?	?	-6%
COc1ccc(/C=C(/NC(=O)c2ccco2)C(=O)NCc2ccco2)cc1OC	7%	17%	?	-3%	20%	4%
COc1cc(CC(=O)Nc2nc(-c3ccccc3)c(C(C)=O)s2)cc(OC)c1OC	13µM*	-26%	-21	-13%	?	3%
Cc1ccc(CNC(=O)CCS(=O)(=O)c2ccc3c(c2)NC(=O)CS3)cc1	-11%	-18%	13	.	.	3%
Cc1cccc(-n2c(C)c(-c3ccccc3)[nH]c2=S)c1	?	-16%	-20	-1%	-5%	27%
COc1ccc([N+](=O)[O-])cc1NC(=O)c1ccc(C)o1	?	-13%	-103*	15%	19%	8%
COc1cccc(C2C(C(N)=O)=C(C)Nc3ncnn32)c1 (stereo not given)	.	-6%	9	-1%[46.1 µM]	9%[46.1 µM]	.
COc1ccc(-c2cc(C(=O)NCCc3ccccc3)c3c(-c4ccccc4)[nH]nc3n2)cc1	.	29%	-82*	.	?	.
C=CCn1cc(/C=C/c2cc[n+](C)cc2)c2ccccc21	?	?	-96*	.	.	1%
CCn1c2ccccc2c2cc(/C=N/n3cn[nH]c3=S)ccc21	11µM*	-3%	-31	10µM*	5%	-17%
CCOC(=O)c1c(N)sc2c1CCC(CC)C2 (stereo not given)	-5%	-18%	14	-15%	-1%	1%
CC(CCN1CCCCc2nc(C)c(C)cc21)=NO[C@@H](C)c1cn([C@H](CO)Cc2ccccc2)nn1	.	.	.	-12%[14.2 µM]	.	.
O=C(Nc1nc2ccccc2s1)c1cc(-c2ccccc2)nn1-c1ccccc1	?	-24%	-75*	?	?	-36%
CCc1c(C)nc2ncnn2c1NCc1cccs1	-22%	.	-69*	?	-27%	-3%
Cc1cccc(N(C(=O)c2csnn2)C(C(=O)NC2CCCCC2)c2ccccn2)c1C (stereo not given)	?	3%	12	8%[46.1 µM]	0%[46.1 µM]	7%
C=C1C(=O)O[C@@H]2[C@H]3O[C@]3(C)CCC=C(C)CC[C@@H]12	.	-19%	.	22µM*	9.2µM*	.
CCOc1cc(C)c(S(=O)(=O)Nc2ccc(F)cc2)cc1C	?	22%	-62*	-29%	5%	-13%
CC(C)Cn1c(N)c(C(=O)COC(=O)C2CCCCC2)c(=O)n(C)c1=O	?	?	32	1%	-15%	-4%
CC(C)(C)c1ccc(O[C@@H]2[C@H](O)CO[C@H]2C=CC#Cc2ccccc2)cc1	.	.	.	-16%[14.2 µM]	.	.
Cc1ccc(S(=O)(=O)Oc2ccc(/C=C(/NC(=O)c3ccccc3)C(=O)NC(C)C(=O)O)cc2)cc1 (stereo not given)	17%	-9%	3	.	.	2%
CC1=C(C(=O)N2CCCCCC2)CC(CC(=O)NCCc2ccccn2)C(=O)N1CCCN1CCCC1=O (stereo not given)	.	.	-84*	.	.	.
CCOC(=O)[C@@H]1CSCCS(=O)(=O)N1Cc1ccc(C(F)(F)F)cc1	.	.	-30	?	.	.
COc1ccc(CN2C(=O)C(n3c(C)ccc3C)c3ccccc32)cc1 (stereo not given)	.	.	-7	.	.	.
S=C1NCN(Cc2cccnc2)CN1Cc1ccccc1	-12%	-7%	13	-2%	-10%	1%
COc1cc(/C=C/c2nc(C#N)c(NC3CCCCC3)o2)cc(OC)c1OC	.	-1%	140	?	-8%[46.1 µM]	.
SMILES	HCV inh	FMDV antiviral	HCMV inh	MARV entry inh	Lassa entry inh	SARS PLpro yeast
O=C(c1cnccn1)N(CCO)C(c1ccc(-c2ccccc2)cc1)c1nc2ccccc2[nH]1 (stereo not given)	.	.	57	.	.	.
CCOC(=O)C(C)Oc1cc(C)cc2oc(=O)c3c(c12)CCCC3 (stereo not given)	10µM*	?	26	?	?	-16%
O=S(=O)(c1ccc(SCCOc2ccc(F)cc2)nc1)N1CCCC1	16µM*	?	?	.	.	-7%
CC(C)C(N)C(=O)O (stereo not given)	.	-10%	.	.	.	.
N#CCc1nn(-c2ccc(F)cc2)c(N)c1C#N	5%	-3%	-61*	.	.	0%
O=C(COC(=O)/C=C/c1ccc(Cl)cc1Cl)Nc1cccc(S(=O)(=O)NC2=NCCC2)c1	.	0%	-69*	.	.	.
C#CCOc1ccc(CNC[C@H]2O[C@@H](n3cnc4c(N)ncnc43)[C@H](O)[C@@H]2O)cc1	11%	-16%	-25	.	.	-2%
O=C1CSC(=S)N1Cc1cccnc1	?	?	-98*	?	?	-10%
Nc1c(C(=O)Nc2ccc(Br)cc2)sc2nc(-c3ccco3)ccc12	?	?	-60*	-16%	?	-20%
COC(=O)c1ccc2c(=O)n(CCCCCC(=O)O)c(=S)[nH]c2c1	13%	?	-63*	-12%	?	?
CN1CC=C(c2c[nH]c3ccccc23)CC1	6.3µM*	2%	9	.	.	-14%
CCOC(=O)c1c(NC(=O)CNC2CCCCC2)sc(C)c1C	10µM*	-16%	10	?	-20%[46.1 µM]	1%
CC(C)c1ccc(C2c3c(-c4ccccc4O)n[nH]c3C(=O)N2Cc2ccncc2)cc1 (stereo not given)	.	-22%	-79*	?	?	.
COc1ccc(N(CC(=O)N2CCN(c3cccc(C)c3C)CC2)S(=O)(=O)c2c(C)noc2C)cc1	?	-14%	-65*!	7%[46.1 µM]	?	-4%
COc1cccc(C(=O)Nc2cccc3ccccc23)c1OC	?	21%	-11	8.9µM*	?	-8%
COc1ccc([N+](=O)[O-])cc1NC(=O)c1cccs1	11µM*	-2%	?	1%[46.1 µM]	-2%[46.1 µM]	-2%
O=P(O)(O)CN1CCNCCN(CP(=O)(O)O)CCNCC1	?	-1%	-61*	?	-16%	.
CCOc1cc(CN2CCC(CO)(Cc3cccc(C(F)(F)F)c3)CC2)ccc1OC	?	-6%	-26	4.5µM*	-22%[46.1 µM]	0%
COc1cccc(-c2nnc3n(Cc4ccc(C)cc4)c(=O)c4ccccc4n23)c1O	.	-22%	-8	27%[46.1 µM]	-2%[46.1 µM]	.
COc1cc(-n2c(C)nc3cc(C(=O)NCC4CCCO4)ccc32)cc(OC)c1OC (stereo not given)	5%	-6%	15	.	.	9%
COC(=O)c1cc2sccc2n1Cc1nc(-c2ccc(Cl)cc2)oc1C	17%	-6%	4	?	1%	-4%
CN(CCc1ccccc1)C(=O)c1ccc(NC(=O)Cc2ccc(NC(=O)C3CCCN(C(=O)C4CC4)C3)cc2)cc1 (stereo not given)	?	?	-21	.	.	.
CC(C)OCCCNC(=O)C(=O)Nc1ccc2nc3n(c(=O)c2c1)CCCCC3	.	-15%	4	13%[46.1 µM]	16%[46.1 µM]	.
COC(=O)c1ccc2c(=O)n(CCCCCC(=O)N3CCN(c4cc(Cl)ccc4C)CC3)c(=O)[nH]c2c1	.	14µM*	-19	.	?	.
Cc1ccc(CNC(=O)COc2cc(O)c3c(c2)OC(C)(C)CC3=O)cc1	?	-7%	0	.	.	-18%
